High-throughput results deposited in PubChem BioAssay by National Center for Advancing Translational Sciences (NCATS).
Sampled rows, rich in hits. Any-hit rate of the full collection: about 2.2%.
Mito fusion act: qHTS Assay for Small Molecule Inhibitors of Mitochondrial Division or Activators of Mitochondrial Fusion; 320,000 compounds, 0.23% hits; AID 485298, 2010; Potency, µM (titrated, usually from 46.1 µM), usual class: activators; S. cerevisiae fusion-defective mutant growth rescue, CellTiterGlo 48 h; note: nearly all actives have a fitted effect of over 45% in size
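S. cerevisiae fusion-defective temperature-sensitive mutants (e.g. fzo1-1, mgm1-5) grown 48 h at 37C in YPEG (ethanol/glycerol non-fermentable) medium with 23 nl compound per well; growth rescue read as CellTiterGlo luminescence.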
aSyn rescue: qHTS of alpha-syn Inhibitors; Potency, µM (top dose mostly 46.1 µM), usual class: activators; 370,000 compounds, 0.14% hits; Yeast expressing alpha-synuclein, growth rescue, BacTiter-Glo, 24 h; note: nearly all actives have a fitted effect of over 65% in size
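Readout is rescue of growth in alpha-synuclein-expressing yeast, so inhibitors of toxicity appear as activators. Growth after 24 hr at 30 deg C in galactose medium is quantified by luminescence.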
FUS yeast rescue: qHTS for Suppressors of FUS Proteinopathy: Primary screen using FUS-linked yeast assay. Potency, µM (top dose mostly 76.6 µM), actives largely listed as activators. S. cerevisiae FUS-expressing, growth rescue, OD600, 24 h. 390,000 compounds, 0.24% hits; note: nearly all actives have a fitted effect of over 55% in size
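Compound concentration series was pinned onto galactose-induced FUS-expressing yeast seeded at OD 0.005. Plates sat 24hr at 30C; absorbance at 600 nm gave growth. DMSO served as background control.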
TDP-43 yeast inh: qHTS of TDP-43 Inhibitors; Potency, µM (highest dose often 46.1 µM), usual class: activators; AID 652104, 2013; 410,000 compounds, 1.8% hits; TDP-43 expressing yeast growth rescue, BacTiter-Glo, 24 h; note: nearly all actives have a fitted effect of over 50% in size
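In this qHTS, compounds that restore growth of yeast expressing TDP-43 appear as activators. Cells (OD600=0.02, galactose medium, raffinose-pregrown) are incubated with compound 24 hr at 30 deg C and growth is quantified by BacTiter-Glo.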
Abeta rescue: qHTS for compounds that reverse cellular toxicity of Amyloid beta (A-beta) peptide in yeast: Primary Screen | 410,000 compounds, 0.063% hits | yeast expressing A-beta42, growth rescue, OD600, 48 h; response scale: 0% DMSO, 100% iron-clioquinol control | Potency, µM (highest dose often 46.1 µM), actives largely listed as activators; note: nearly all actives have a fitted effect of over 55% in size
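Growth rescue measured by 600 nm absorbance after 48 h yeast culture at 30 C with compound. Values normalized between DMSO and an equimolar ferric chloride plus clioquinol control.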
Numbers stand for hits; n = inactive; u = inconclusive; x = no result given; [ ] = dose if it differs, or a comment. Calls come from the whole dose curve; as a rule, active = well fitted curve in the direction sought with a large enough effect; inconclusive = small, poorly fitted or top-dose-only effect, or another doubt; inactive = no such curve, though single readings can be large; an effect the other way counts as inactive or inconclusive.

SMILES	Mito fusion act	aSyn rescue	FUS yeast rescue	TDP-43 yeast inh	Abeta rescue
COc1ccc(/C=C/c2nc(C#N)c(N3CCN(c4ccccc4)CC3)o2)cc1OC	x	x	n	n	n
Cc1cccc(Nc2nc(N)c([N+](=O)[O-])c(NCc3ccco3)n2)c1	u	n	u	14µM	n
Cc1ccc(Cl)cc1N(C)C(=O)c1cc2ccc3cccnc3c2[nH]1	x	x	u	25.1µM	n
CCCN1CCN(CCCNC(=O)c2ccc3c(c2)sc2nc(-c4ccc(C)cc4)cn23)CC1	x	x	n	n	n
CN(CC(=O)Nc1ccccc1Br)C(=O)CCSc1ccc(F)cc1	n	n	n	14.1µM	n
N#CCC(=O)NNC(=S)NC(=O)C(c1ccccc1)c1ccccc1	n	n	n	n	n
O=C(NC(=S)Nc1ccc(N2CCOCC2)c(Cl)c1)c1cccs1	n	n	n	n	u
CCCOc1ccc(N2C(=O)CC(N3CCN(c4ccccc4OC)CC3)C2=O)cc1 (stereo not drawn)	n	u	n	25µM	n
CCn1c(C)c(C)c2cc(C(=O)Nc3cccc(Cl)c3)ccc21	n	n	n	n	n
CCOC(=O)C1=NOC(C(C)=O)(C(=O)NC2CCCC2)C1 (stereo not drawn)	x	x	n	x	x
Nc1cc2c(cc1Cl)-c1ccccc1C2	x	n	x	12.6µM	n
Cc1ccc([N+](=O)[O-])cc1S(=O)(=O)N1CCC(C)CC1	n	n	n	15.8µM	n
CC(Oc1cccc(Br)c1)C(=O)NNC(=O)c1ccccn1 (stereo not drawn)	x	u	n	25.1µM	u
N#Cc1ccccc1NC(=O)C1SC(=Nc2ccccc2)C(C(=O)Nc2ccc(Cl)cc2)=C1N (stereo not drawn)	n	n	n	n[9.22 µM]	n
CCc1cccc(-n2c(=O)c3cccnc3n2CC(=O)NCc2ccccc2)c1	x	x	u	n	n
COc1ccc(-n2c(SCC(=O)NCc3ccccc3)nc3c([nH]c4ccccc43)c2=O)cc1	x	n	n	n	n
CCCN1C(=O)CN(C2CCCCCC2)C(=O)C1c1ccc(OCC)c(OC)c1 (stereo not drawn)	x	x	n	n	n
COc1ccc(C(=O)CC2(O)C(=O)N(Cc3ccccc3Cl)c3ccccc32)cc1 (stereo not drawn)	x	n	n	32µM	n
CNC(=O)C1CCC(Cn2c(=O)c3sccc3n(CC(=O)NCc3ccccc3)c2=O)CC1 (stereo not drawn)	x	x	n	n	n
Cc1ccccc1CN1CCCCC(NC(=O)c2ccc(Br)cc2)C1=O (stereo not drawn)	x	x	n	x	x
Cc1ccc(S(=O)(=O)N2CCC(C)CC2)c([N+](=O)[O-])c1	n	n	n	17.8µM	n
CCN(CC)c1ccc(-c2nn3c(-c4ccccc4Cl)nnc3s2)cc1	x	x	31.6µM	x	x
CC(=O)C1=CCC(c2ccc(C)cc2)N(S(=O)(=O)c2ccc(C)cc2)C1 (stereo not drawn)	x	n	n	n	n
Cn1ncc(Cl)c1C(=O)NC1C2CC3CC(C2)CC1C3 (stereo not drawn)	n	n	n	u	n
Cc1cccc(Nc2nc(NCc3ccco3)nc(N)c2[N+](=O)[O-])c1	n	n	n	n	n
SMILES	Mito fusion act	aSyn rescue	FUS yeast rescue	TDP-43 yeast inh	Abeta rescue
NC(=S)Nc1cc2ccccc2c2ccccc12	n	n	n	22µM	n
O=C(NC(=S)Nc1ccc(N2CCOCC2)c(Cl)c1)c1cncc(Br)c1	n	n	n	20µM	n
CCCC(=O)Nc1sc(Cc2ccccc2)c(C)c1C(N)=O	u	n	n	18µM	n
Oc1ccc(C=NN=C2c3ccccc3-c3ccccc32)c(O)c1	x	n	x	11µM	n
O=C(Nc1nc(-c2ccc(Cl)cc2Cl)cs1)C1CCCO1 (stereo not drawn)	n	n	n	13µM	n
Cc1ccc(CCNC(=O)c2ccc(Cn3c(=O)c4cccn4c4cccnc43)cc2)cc1	x	x	n	n	n
COc1cc2c(NC3CCN(C)CC3)nc(N3CCCN(C)CC3)nc2cc1O	x	n	x	x	x
Cc1ccc2c(c1)N(C(=O)NCc1ccccc1)CCO2	x	x	n	18µM	n
